IkB signaling – suppresses IkB signaling in ABC-DLBCL reporter cells; Potency, µM (top dose mostly 57.1 µM), for the others: at the highest dose IkBa stabilization activation; 110,000 compounds, 0.04% hits; AID 445; ABC-DLBCL IkBa-CBG/CBR dual luciferase ratio, 4 h; response scale: scaled: untreated 0%, proteasome inhibitor 100%; active = well fitted curve in the direction sought with a large enough effect in the signal ratio, not every such curve was filed as active; inconclusive = small, poorly fitted or top-dose-only effect, or a change in a side signal; the % refers to the signal ratio;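 note: potency is the fitted concentration of half-maximal effect; the direction sought is a rising ratio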
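In this assay, an IκBα–CBG68 fusion accumulates when IKK-driven degradation is blocked; native CBR normalizes for cell number. OCI-Ly3 cells were treated 4 h with compound and doxycycline, then green and red light read after Chroma-Glo addition.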
UbGFP stabilizer – inhibits proteasome, raising ubiquitin-GFP reporter fluorescence. Ubiquitin-GFP reporter cells, proteasome inhibition, GFP fluorescence; response scale: untreated = 0%, 10 µM MG-132 = 100%. Potency, µM (titrated, usually from 45.9 µM), for the others: at the top dose activation (GFP accumulation), usual class: activators. 67,000 tested, under 10 active. AID 526; active = well fitted activation curve with a large enough effect, not every such curve was filed as active; inconclusive = small, poorly fitted or top-dose-only effect, or another doubt; inactive = no such curve, though single readings can be large or run the other way; note: potency is the fitted concentration of half-maximal effect
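U2OS Ub(G76V)-GFP reporter; O/N plating, 0.5% FBS; cpd 46 uM–2.9 nM, 4 h, 37 °C; GFP+ cell count, 488/515 nm; norm. to basal vs 10 uM MG-132; CRC fit.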
USP2a inh – USP2a (human) protease inhibition | Potency, µM (series often up to 38.3 µM), for the others: top-dose activity change, negative = inhibition, usual class: inhibitors | AID 927 | USP2a enzymatic assay, qHTS inhibition | O75604 | 60,000 compounds, 0.1% hits; note: potency is the fitted concentration of half-maximal effect; nearly all actives have a fitted effect of over 60% in size
Target sequence (O75604 whole entry, looked up): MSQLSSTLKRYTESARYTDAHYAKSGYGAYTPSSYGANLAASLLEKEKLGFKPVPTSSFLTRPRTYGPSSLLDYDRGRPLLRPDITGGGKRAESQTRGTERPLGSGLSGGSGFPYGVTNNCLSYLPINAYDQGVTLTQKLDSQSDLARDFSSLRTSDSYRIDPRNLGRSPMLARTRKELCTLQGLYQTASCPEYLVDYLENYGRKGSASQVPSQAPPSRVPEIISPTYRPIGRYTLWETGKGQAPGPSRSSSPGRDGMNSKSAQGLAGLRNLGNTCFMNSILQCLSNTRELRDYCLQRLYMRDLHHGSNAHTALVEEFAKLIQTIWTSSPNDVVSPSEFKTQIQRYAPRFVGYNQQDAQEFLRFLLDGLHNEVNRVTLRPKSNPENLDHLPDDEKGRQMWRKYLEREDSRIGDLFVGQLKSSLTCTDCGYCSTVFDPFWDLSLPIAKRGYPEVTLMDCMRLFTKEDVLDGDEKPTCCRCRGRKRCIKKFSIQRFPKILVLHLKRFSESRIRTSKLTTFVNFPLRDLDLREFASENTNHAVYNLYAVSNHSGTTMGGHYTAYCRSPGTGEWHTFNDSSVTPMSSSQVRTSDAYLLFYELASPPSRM
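20 nM USP2 core + cpd, 30 min RT; add 20 nM Ub-PLA2/20 uM NBD C6-HPC; read Ex460/Em535 at 0 h and 2.5 h. Normalized to NEM; qHTS curve fit/classification.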
Imprint erasure – inducers of genomic imprint erasure in mouse ES cells. mouse ES Peg3-LacZ reporter, beta-gal luminescence, 40 h. Potency, µM (titrated, usually from 60.7 µM), inactives show at the top dose activity change, positive = activation, most hits filed as activators. 110,000 compounds, 0.02% hits. AID 1948; note: potency is the fitted concentration of half-maximal effect
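Gelatin-coated wells received 300 freshly trypsinized female ES cells with a Peg3LacZ-Neo reporter on the maternal allele, then incubated 40 hours at 37C. BetaGlo was added for 5 minutes at room temperature before a single luminescence read.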
GFP derepression – epigenetic modulators derepressing GFP locus in mouse cells; 68,000 compounds, 0.09% hits; mouse C127i GFP locus derepression, cytometry, 30 h; Potency, µM (top dose mostly 46.1 µM), for the others: at the highest dose GFP derepression (activation); note: % of control where 0% means no effect
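Derepression screen: silenced CMV-GFP reporter in murine C127i cells, 30 h compound incubation at 37 C, washed cells imaged by laser-scanning cytometer to enumerate GFP-expressing objects of 20 to 120 um.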
HBB splicing – hemoglobin beta splicing modulation; HBB splicing reporter cell assay, activation; EGFP reporter with mutant IVS2-654 intron; response scale: normalised to 500 nM splice-correcting PNA; Potency, µM (series often up to 46.1 µM), for the others: at the top dose activation, hits mostly activators; 65,000 compounds, 0.06% hits; note: potency is the fitted concentration of half-maximal effect; 0% is about no effect
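Compounds were applied for 2 days to HeLa EGFP-654 cells, 500/well in Optimem with 2% FCS. The reporter's EGFP is disrupted by mis-splicing of beta-globin intron IVS2-654. Readout: summed well GFP fluorescence from 488 nm laser scanning; reference was 500 nM antisense […] 654 PNA.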
Active calls of the source: *; ? = inconclusive; / = no result shown; ! = not confirmed by another sample; [ ] = dose if it differs, or a comment. This is a sample that favours compounds with a hit; in the whole collection about 0.18% have one here. Unless noted, calls come from the whole dose curve; as a rule, active = well fitted curve in the direction sought with a large enough effect; inconclusive = small, poorly fitted or top-dose-only effect, or another doubt; inactive = no such curve, though single readings can be large; an effect the other way counts as inactive or inconclusive.

SMILES | IkB signaling | UbGFP stabilizer | USP2a inh | Imprint erasure | GFP derepression | HBB splicing
N#Cc1c(SCC(=O)O)nc(N2CCCCC2)c2c1CCCC2 | / | / | / | / | 0%[20.6 µM] | /
O=C(CSc1nc2scc(-c3ccco3)c2c(=O)n1-c1ccccc1)NCC1CCCO1 (stereo not given) | 7.9µM* | -2% | 36% | -40% | -3% | 2%
Cc1ccccc1-c1nc(N2CCN(C)CC2)c2ccccc2n1 | 2%[11.4 µM] | -7% | 28% | ? | 2%[9.22 µM] | 0%
COc1ccc2c(c1)[n+]([O-])c(/C(C)=N/NC(N)=S)c(C)[n+]2[O-] | 1%[11.4 µM] | 9%[9.17 µM] | / | / | 0%[9.22 µM] | 0%[9.22 µM]
CC(=O)NC(CC(C)C)C(=O)NC(Cc1ccccc1)C(N)=O (stereo not given) | -1% | -1% | 1% | -1% | 0% | 2%[57.5 µM]
COC(=O)CSc1nc(N2CCCCC2)c2c(c1C#N)CCCC2 | 7% | 6% | 13µM* | -19% | 0% | 8%
COc1cccc(Nc2ncc3nc(-c4cccs4)c(=O)n(CCC#N)c3n2)c1 | 0%[11.4 µM] | 6.3µM* | 169% | ? | ? | 6%
NS(=O)(=O)c1ccc(NC(=O)CCC2CCCCC2)cc1 | -3% | -9% | / | 6% | 5% | 0%
C[C@@H]1C(=O)O[C@@H]2C[C@@]34[C@H]5C[C@@H](C(C)(C)C)[C@@]36[C@@H](OC(=O)[C@@H]6O)O[C@]4(C(=O)O5)[C@@]12O | 1%[11.4 µM] | -3% | / | / | -7%[9.22 µM] | /
Oc1ccc(COCc2ccccc2)c2cccnc12 | ? | 8% | 23% | -27% | 3.2µM* | /
O[C@H](C[C@@H]1CCCCN1)c1ccc2c(c1)oc1ccccc12 | -6%[11.4 µM] | -2%[9.17 µM] | / | -10%[10.9 µM] | 1.3µM* | 2%[9.22 µM]
O=C(Nc1nc(-c2ccccn2)cs1)c1ccc(Cl)s1 | 1µM* | -6% | / | -13% | / | -2%
CCOC(=O)C1CCN(c2c(NCc3ccc(C(=O)O)cc3)c(=O)c2=O)CC1 | 3% | -3% | / | ? | / | 0%
O=C(CCCCCCCCCCCCC1CCCC1)Nc1ccc(S(=O)(=O)c2ccc(NC(=O)CCCCCCCCCCCCC3CCCC3)cc2)cc1 | / | / | 25µM* | 14% | / | /
N[C@@H](C(=O)O)[C@H](O)C(=O)O | 6% | 7% | / | / | -1% | 0%
C[C@H](C(=O)c1ccccc1)C(c1ccccc1)N1CCOCC1 (stereo not given in full) | / | / | / | -13%[10.9 µM] | / | /
Cc1ccc2nc3c(cc2c1)CN(Cc1ccco1)C(=NCC1CCCO1)S3 (stereo not given) | ? | -2% | 20% | -29% | -2% | 0%[57.5 µM]
CCOC(=O)c1noc2nc(C)n(CC(=O)NC(C)CC)c(=O)c12 (stereo not given) | -2% | / | / | 7%[10.9 µM] | / | /
COc1cc(OC)c(/C=C2/C(=O)Nc3ccccc32)c(OC)c1 | ? | -3% | 1% | -18% | -1% | -2%
S=C(Nc1ccccn1)c1ccccn1 | ? | 5% | 4% | -81% | 4µM* | 0%[9.22 µM]
CC1=C(C(=O)O)N2C(=O)[C@@H](NC(=O)C(N)C3=CCC=CC3)[C@H]2SC1 (stereo not given in full) | / | / | / | -9% | / | /
Cc1ccc2c(CC(=O)Nc3cc(C(F)(F)F)ccc3Cl)coc2c1C | ? | / | / | -9%[10.9 µM] | / | /
CN(C)CCC(=O)[C@@]1(O)CC[C@H]2[C@H]3CC=C4C[C@@H](O)CC[C@]4(C)[C@H]3CC[C@]21C | 5µM* | 0%[9.17 µM] | / | -28%[10.9 µM] | ? | 3%[9.22 µM]
CC1=C(C(=O)OCCOC(C)C)C(c2cccnc2)C2=C(CCCC2=O)N1 (stereo not given) | 1% | -10% | 6% | -7% | 4% | 2%
Cn1c(SCc2cccnc2)nc2cccnc21 | -1% | 0% | 5µM* | -33% | -1% | /
SMILES | IkB signaling | UbGFP stabilizer | USP2a inh | Imprint erasure | GFP derepression | HBB splicing
COc1c(O)cc2oc3cc(O)c(CC=C(C)C)c(O)c3c(=O)c2c1CC=C(C)C | 1%[11.4 µM] | 4% | 10µM*! | -26% | -2%[9.22 µM] | /
CCCOc1ccccc1-c1nc2n[nH]nc2c(=O)[nH]1 | 0% | 3% | 10µM* | -4% | 0% | -1%[20.6 µM]
CC(C)c1nc2oc3c(=O)[nH]cnc3c2c2c1CCC2 | 1% | 0% | 1.6µM* | 4% | 0% | 1%
COCCn1c(=O)c(-c2cc(F)cc(F)c2)nc2cnc(Nc3cccc(OC)c3)nc21 | 0%[11.4 µM] | 2% | 139% | / | 5%[9.22 µM] | ?
O=c1c(O)c(-c2ccc(O)c(O)c2)oc2c(OC[C@H]3O[C@@H](O)[C@@H](O)[C@H](O)[C@@H]3O)c(O)cc(O)c12 | 0%[11.4 µM] | 2% | / | / | 7%[9.22 µM] | /
O=C(O)C1CC(=O)N(Cc2ccccc2)C1 (stereo not given) | 2% | 14% | 1% | 2% | -3% | 4%
N#Cc1c(C(F)(F)F)cc(-c2ccccc2)nc1SCc1nc(N)nc(N2CCOCC2)n1 | -2% | 6% | 33% | -13% | 10µM* | 10µM*
CCCCCCCCCCCCCCC/C=C\[C@H](O)[C@@H](NC(=O)CCCCCCCCCCCCC)OC (tested in a mixture with another compound) | -6% | 0% | -3% | / | 1% | -1%
Cc1cc(C)c(/C=C2/C(=O)Nc3ccccc32)[nH]1 | -12% | -3% | 4% | / | 0% | 32µM*
CC1CCC2C(=O)N3C(CCC(C)C3c3ccc(-c4ccco4)cc3)C(=O)N2C1c1ccc(-c2ccco2)cc1 (stereo not given) | / | / | / | / | / | 3%[9.22 µM]
Cc1ccccc1-c1nc(N2CCOCC2)c2ccccc2n1 | 0%[11.4 µM] | 0% | 13µM* | -8% | -2%[9.22 µM] | -1%
CC(=O)[C@H](CC(C)C)NC(=O)[C@@H](CC(C)C)NC(=O)[C@H](CC(C)C)NC(=O)OCc1ccccc1 | ? | 0.79µM* | / | -26% | 5% | /
CC(C)c1nc2oc3c(N4CCNCC4)ncnc3c2c2c1CCC2 | -3% | 0% | -7% | 23% | 4% | -1%[0.369 µM]
CC(=O)N1c2ccccc2NC2=C(C(=O)CCC2)C1c1cccnc1 (stereo not given) | -5% | -2% | 1.6µM* | -7% | 0% | -2%
Oc1c(CN2CCN(c3ccccn3)CC2)cc(Cl)c2cccnc12 | ? | -3% | 31% | -25% | 3.2µM* | -1%
CC(=O)CC1OC(=O)C(Br)=C1NCc1ccccc1 (stereo not given) | ? | -3% | -3% | -32% | 13µM* | 6%
CCC(c1nnnn1Cc1ccco1)N(CCc1ccccc1)Cc1cc2cc(C)ccc2[nH]c1=O (stereo not given) | ? | -3% | 37% | -15% | 0% | /
O=C(O)[C@@H]1[C@H](C(=O)O)[C@H]2C(=O)C=C[C@H]1N2Cc1ccccc1 | 4µM* | -3%[9.17 µM] | / | -19%[10.9 µM] | -3%[9.22 µM] | 0%[9.22 µM]

Compound activity: PubChem, National Center for Advancing Translational Sciences (NCATS)
